Here are results for 85 molecules from PubChem BioAssay AID1259416 (Broad Institute, 2018).

Values joined by “and” are separate entries in the source; they are usually repeats but may differ in a detail not shown here. Identical values can stand only once. The whole screen tested about 69,000 compounds, of which about 2,600 (3.8%) were called active. The sample holds actives, similar compounds and a random draw of the others, so the mix is not that of the screen. Cut-off read from the data, not from the text of the source: active = activity change below about -70% (passing the limit was not always enough); inconclusive = no clear call, values can overlap the other calls.

The assay in a line: inhibitors of Toxoplasma growth in IFN-γ-primed hosts – cell-based, primary screen (AID 1259416).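 Note: host cells are HeLa cells infected with Toxoplasma gondii.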 Conditions: Toxoplasma gondii growth in IFN-gamma-treated host cells; stronger effect = lower value; concentration not given here.
Regarding `O=C(NCCc1nnc2n1CCNCC2)C1(c2ccccc2)CC12CCCC2` (stereo not given), the activity change, negative = inhibition was -3.83% (inactive).
With `Cc1cccc(OC2CCN(C(=O)c3ccc(OCc4nonc4C)cc3)CC2)c1` the figure was -46.1% (inactive); with `O=C(CNC(=O)c1ccccc1F)c1ccc(Br)cc1`, 264% (inactive); with `CC(C)c1noc(C2CCCN(C(=O)c3cccc4ccnn34)C2)n1` (stereo not given), 88% (inactive).
The same measure for `C[C@@H]1CCCCO[C@@H](CN(C)S(=O)(=O)c2ccccc2)[C@H](C)CN([C@H](C)CO)C(=O)c2cc(NC(=O)Nc3ccc4c(c3)OCO4)ccc2O1`: -79.4% (active); for `CNC(=O)c1sc2ccccc2c1C1CCC(CNS(=O)(=O)c2cnn(C)c2)CC1` (stereo not given): -10.6% (inactive); for `COC1C2CCC1N(C(=O)COc1ccccc1C)CCO2` (stereo not given): -5.26% (inactive).
The same measure for `CCn1nc(C)c(NC(=O)CN2CCC(Oc3ncccn3)CC2)c1C`: -9.88% (inactive); for `CC(C)Oc1cccc(-c2csc(C(N)=O)c2)c1`: 65.6% (inactive).
For the molecule `O=C(O)CC1(CC(=O)Nc2ccc(N3CCCCC3)cc2)CCCCC1`, the activity change, negative = inhibition is 96.8% (inactive).
With `CN(n1cnc2ccccc2c1=O)S(=O)(=O)c1cc(Cl)sc1Cl` the figure was -76.6% (active).
The same measure for `O=C(NC1CCCCC1)c1nc(Nc2ccccc2)c2ccccc2n1`: -55.7% (inactive); for `COCCNC(=O)C[C@@H]1CC[C@H]2[C@H](COc3ccc(NS(=O)(=O)c4ccc(Cl)cc4)cc3C(=O)N2C)O1`: -37.6% (inactive); for `CN1Cc2ccccc2CC2(CCN(Cc3ccsc3)CC2)C1=O`: 0.416% (inactive).
With `CC(=O)Nc1ccc(NS(=O)(=O)c2ccc3oc(=O)ccc3c2)cc1` the figure was 137% (inactive); with `CN(C)S(=O)(=O)c1ccc2c(c1)cc(C(=O)NCc1cccc(F)c1)n2Cc1ccncc1`, 104% (inactive); with `COc1cccc(-c2nc3c(s2)CN(S(=O)(=O)c2cccc(F)c2)CC3)c1`, -87.6% (active).
Take `Cc1cc(C)nc(N2CCN(c3c4c(nc5c(-c6ccccc6)c(C)nn35)CCC4)CC2)n1`: the activity change, negative = inhibition is -75.6% (active).
The same measure for `Cc1ccn(CC(=O)N2CCN3CCNC(=O)C3C2)n1` (stereo not given): -2.78% (inactive); for `Cc1ccc(NC(=O)c2c(O)c3cccnc3n(-c3cccc(F)c3)c2=O)cc1F`: 126% (inactive).
The same measure for `O=C1CC(c2cccnc2)c2cnn(CC3CC3)c2N1` (stereo not given): 6.49% (inactive).
Regarding `Fc1ccc(Cl)cc1-c1nc(Nc2ccncc2)c2nccnc2n1`, the activity change, negative = inhibition was -81% (active).
The same measure for `CC1=NOC(C)(CNC(=O)c2csc(-c3cccs3)n2)C1` (stereo not given): -3.52% (inactive); for `Cc1ccc(S(=O)(=O)Nc2cncc(C(=O)NCC(C)C)c2)cc1`: -16.9% (inactive); for `Cc1ccc2oc(CN(CCCO)Cc3sccc3C)c(C)c2c1`: -33.4% (inactive).
On to `COCCCNC(=O)c1nc(Nc2ccc(F)cc2)c2ccccc2n1`, for which the activity change, negative = inhibition is -29% (inactive).
With `Cn1nc(CC(=O)Nc2cccc(Cl)c2)c2ccccc2c1=O` the figure was -79% (active).
The same measure for `COc1ccc(CNC(=O)c2c(O)c3cccnc3n(-c3ccc(F)cc3)c2=O)cc1`: 85.2% (inactive).
The same measure for `CCOc1ccccc1NC(=O)OC1CCCN1C(=O)NCc1ccccc1` (stereo not given): -2.55% (inactive); for `CN1C(=O)CCc2cc(C(=O)NCc3cccc(Cl)c3)ccc21`: -50% (inactive).
As for `C[C@@H]1CN([C@@H](C)CO)C(=O)c2cc(NS(C)(=O)=O)ccc2O[C@@H]1CN(C)C`, the activity change, negative = inhibition is -0.62% (inactive).
Turning to `O=C(c1ccoc1)N1CCCn2c(nc(CN3CCCC3)cc2=O)C1`, the activity change, negative = inhibition is -0.164% (inactive).
In the case of `Cc1nn(-c2ccccc2)c(C)c1CCC(=O)Nc1nc(C(C)C)cs1`, the activity change, negative = inhibition was -0.863% (inactive).
The same measure for `CC[C@]1(O)CC2CN(CCc3c([nH]c4ccccc34)[C@@](C(=O)OC)(c3cc4c(cc3OC)N(C=O)[C@H]3[C@@](O)(C(=O)OC)[C@H](OC(C)=O)[C@]5(CC)C=CCN6CC[C@]43[C@@H]65)C2)C1` (stereo not given in full): -82.9% (active) and -87.1% (active); for `Cn1nc(C(=O)NCC2CCC(c3nnc(-c4ccncc4)o3)CC2)ccc1=O` (stereo not given): 24.6% (inactive).
With `Cc1nnsc1CNC(=O)CC1CCc2ccccc21` (stereo not given) the figure was -7.08% (inactive); with `Oc1c(Cl)cc(Cl)c(Cl)c1Cc1c(O)c(Cl)cc(Cl)c1Cl`, -85.3% (active) and -87.1% (active) and -96% (active); with `Cc1ccc(CN2CCC3(CC2)CC(NC(=O)C2CC2)CCO3)cc1C` (stereo not given), -5.15% (inactive).
The same measure for `COC(=O)c1cc(NC(=O)S(=O)(=O)c2ccccc2)cc(C(=O)OC)c1`: 86.5% (inactive).
On to `CCOC(=O)c1oc2ccc(S(=O)(=O)Nc3ccc4[nH]c(=O)[nH]c4c3)cc2c1C`, for which the activity change, negative = inhibition is 75.3% (inactive).
The same measure for `Cn1cc(-c2ccncc2)c(-c2ccc(OCc3ccc4ccccc4n3)cc2)n1`: -77.6% (active); for `COc1cc(-c2nc(CN3[C@@H]4CC[C@H]3CNC(=O)C4)c(C)o2)cc2c1OCO2`: -3.36% (inactive); for `CC(=O)Nc1ccc(-c2cn3nc(C)c(C)nc3n2)cc1`: -0.582% (inactive).
With `O=C(CN1CCN(c2ccccn2)CC1)Nc1ccc(Br)cc1` the figure was -9% (inactive).
The same measure for `CC(=O)N1CC(=O)N(c2cnn(C)c2)CC12CCN(C(=O)c1cnc(C)cn1)C2` (stereo not given): 8.89% (inactive).
Take `COc1ccccc1NC(=O)c1nnn(Cc2nc(-c3cccc(OC)c3OC)oc2C)c1C`: the activity change, negative = inhibition is -83.3% (active).
With `CNc1ccc(Cl)cc1C(=O)NCCN(C)S(C)(=O)=O` the figure was -31% (inactive).
With `O=C(c1cccc(Cl)c1)N1CCC2(CC1)Nc1cc(F)ccc1-n1cccc12` the figure was 50.9% (inactive); with `O=C1c2cc(OCCN3CCCCC3)ccc2-c2ccc(OCCN3CCCCC3)cc21`, -90% (active); with `Cc1cc(-c2cc(C3CCN(C(=O)C4CC(=O)C4)C3)ccn2)ccc1F` (stereo not given), 14.5% (inactive).
Regarding `Cn1cc(C(CNC(=O)Nc2cccc(F)c2)c2cccnc2)c2ccccc21` (stereo not given), the activity change, negative = inhibition is 27% (inactive).
`CCC[C@H](NC(=O)/C(C#N)=C/c1cccc(Br)n1)c1ccccc1`: the activity change, negative = inhibition is -72.2% (active).
With `CC(C)CN1CCS(=O)(=O)[C@H]2CCN(S(=O)(=O)N(C)C)CC[C@@H]21`, the activity change, negative = inhibition is -5.98% (inactive).
With `Cc1ccc(CNC(=O)c2nc(Nc3ccc(C)cc3)c3ccccc3n2)cc1` the figure was 40.8% (inactive); with `C[C@H]1CN([C@@H](C)CO)C(=O)c2ccccc2-c2ccccc2CO[C@H]1CN(C)C(=O)Nc1ccc(-c2ccccc2)cc1`, -62.1% (inactive).
In the case of `Cc1ncc(C(=O)NCCCn2ccc3ccccc32)c(C)n1`, the activity change, negative = inhibition was 2.92% (inactive).
With `Cc1c(CN(C)C(=O)COc2cccnc2)[nH]c2ccccc12` the figure was 66.9% (inactive).
The same measure for `Cc1ccc(-c2nc3c(s2)CN(C(=O)Nc2ccc(C)cc2C)CC3)cc1`: 210% (inactive); for `C=CCC1(O)C(C)C(c2ccccc2)N(C)C(c2ccccc2)C1C` (stereo not given): -91.3% (active).
With `CN1C(=O)c2cc(NS(=O)(=O)c3ccccc3F)ccc2OC[C@@H]2O[C@@H](CC(=O)NC3Cc4ccccc4C3)CC[C@@H]21` the figure was -28.5% (inactive); with `C=CCn1c(SCc2ccc(C(=O)NCCO)cc2)nc2ccccc2c1=O`, -34.4% (inactive); with `CCOc1cccc(CC(=O)N2CCc3c([nH]c4ccccc34)C2c2ccc(OC)cc2)c1OCC` (stereo not given), 213% (inactive).
On to `CNC1(c2nnnn2CCOC(=O)Nc2ccc(Cl)cc2)CCCC1`, for which the activity change, negative = inhibition was 93.6% (inactive).
The same measure for `COc1ccc(OC)c(CNC(=O)Cn2ncc3c(N4CCCC4)ncnc32)c1`: 7.89% (inactive).
With `Cc1cnn(Cc2nc(-c3ccc(NC(=O)c4cc(F)ccc4F)cc3)oc2C)c1` the figure was -88.5% (active).
The same measure for `O=C(O)c1ccc(NC(=S)NCc2cccs2)cc1`: 33.4% (inactive).
For the molecule `Cn1nc(C2CCN(c3cnccn3)CC2)n(-c2ccccc2)c1=O`, the activity change, negative = inhibition is 2.02% (inactive).
For the molecule `C[C@H](CO)N1C[C@H](C)[C@@H](CN(C)Cc2ccc(C(F)(F)F)cc2)Oc2c(NC(=O)NC3CCCCC3)cccc2C1=O`, the activity change, negative = inhibition was -53.4% (inactive).
The same measure for `CC(=O)N1CCn2c(-c3cnn(C)c3)cnc2C12CCN(S(=O)(=O)C1CC1)CC2`: 7.11% (inactive); for `Cc1cc(C)cc(NC(=O)N2CCC3(CC2)Nc2ccccc2-n2cccc23)c1`: 295% (inactive).
With `O=C(Nc1cnc2n1CCCC2)c1ccccc1-n1cncn1` the figure was -1.83% (inactive).
With `CCCCN(Cc1ccccc1)C(=O)c1cc2cccnc2n(Cc2ccc(Cl)cc2)c1=O`, the activity change, negative = inhibition was 28.6% (inactive).
With `CCCC(=O)NCCc1sc(-c2cccc(F)c2)nc1C`, the activity change, negative = inhibition is 257% (inactive).
With `Cc1cc(C)cc(NC(=O)CN2C(=O)CCc3cc(S(=O)(=O)N4CCOCC4)ccc32)c1` the figure was 24.4% (inactive); with `COCC12CCCOC1CCN(S(=O)(=O)C1CC1)C2` (stereo not given), 5.49% (inactive).
The same measure for `CS(=O)(=O)N1CCCC1c1cccc(Nc2nccs2)n1` (stereo not given): -21.8% (inactive); for `CNC(=O)c1ccccc1Nc1nc(Nc2ccc(N3CCOCC3)cc2OC)ncc1Cl`: -72.7% (active).
With `O=C(NCc1cccnc1)C1=NOC2(CCCN(C(=O)Cc3ccc(F)cc3)C2)C1` (stereo not given) the figure was 53.7% (inactive).
Turning to `COc1ccccc1C(=O)NCCc1csc(-c2ccc(Cl)cc2)n1`, the activity change, negative = inhibition was -74% (active).
As to `CC(C)n1cnc2c(N3CCOCC3)nc(C3CCN(Cc4cccnc4)CC3)cc21`, the activity change, negative = inhibition was 1.27% (inactive).
With `Cn1c(=O)c2nc(-c3ccc(I)cc3)oc2c2ccccc21` the figure was -20.4% (inactive); with `Cc1ccsc1CNc1cccc(C(=O)N(C)Cc2snnc2C)c1`, -4.49% (inactive).
With `C#C[C@]1(O)CC[C@H]2[C@@H]3CCC4=CC(=O)CC[C@@H]4C3CC[C@@]21CC` (stereo not given in full) the figure was -83.8% (active); with `C#C[C@]1(O)CC[C@H]2[C@@H]3CCC4=CC(=O)CC[C@@H]4[C@H]3CC[C@@]21CC`, -81.4% (active) and -75.5% (active).
The same measure for `C[C@@H]1CCCCO[C@@H](CN(C)Cc2ccncc2)[C@H](C)CN([C@H](C)CO)C(=O)c2cc(NC(=O)Cc3ccccc3)ccc2O1`: 318% (inactive).
